aSyn UTR act: Activators via SNCA 5'UTR binding, MLPCN. activity score, % (tested at 7.5 µM), hits read low. AID 1814. 300,000 tested, 7.1% active. alpha-synuclein 5'UTR reporter, activators screen; in the data active = activity score below about -60%
* marks the source's active call; other numbers are inactive results. Not all results are given here.

SMILES	aSyn UTR act
CC(=O)N=C1SC2CS(=O)(=O)CC2N1c1ccc(-c2nc3ccc(C)cc3s2)cc1 (stereo not drawn)	-164.1*
COCC(=O)Nc1nnc(-c2cccs2)s1	-69.7*
CC(C)OC(=O)c1ccc(NC(=O)c2ccco2)cc1	-140.1*
CC1(C)NC(=O)N(CCCOc2ccc3c(c2)CCC3)C1=O	-76.7*
O=C(NC(=S)Nc1ccc(N2CCOCC2)cc1)c1cccs1	-125.5*
COc1ccc(/C=C2\SC(=S)N(CC3CCCO3)C2=O)cc1 (stereo not drawn)	-89.2*
Cc1cc(N/N=C/c2ccncc2)nc2ccccc12	-137.0*
O=C(Nc1ccc(N2CCOCC2)nc1)c1cccs1	-104.1*
CCN(CC)S(=O)(=O)c1cc(OC)ccc1N=Nc1ccc(O)c2ncccc12	59.5
CCN1CCN(Cc2ccc(NC(=O)Nc3ccccc3Cl)cc2)CC1	-87.0*
Cn1c(NC(=O)c2cccnc2)nc2ccccc21	-101.3*
Oc1ccc(Nc2nc(N3CCCC3)c3ccccc3n2)cc1	-579.1*
COc1cc(Cl)ccc1OCc1cc(C(=O)NC(C)Cc2cccnc2)no1 (stereo not drawn)	-96.5*
CC(/C=N/Nc1nnc2c(n1)[nH]c1ccccc12)=C\c1ccco1	-165.3*
Cc1ccc(NC(=O)c2cc3ccccc3oc2=O)cc1S(=O)(=O)N(C)C	72.9
O=C(Nc1cccc(F)c1)c1ccc(-c2ccccc2Cl)o1	-172.6*
CCOC(=O)c1cnc(Nc2nc3ccccc3o2)nc1CSc1ncccn1	-100.1*
O=C(Nc1ccc(-c2nc3ncccc3o2)cc1)c1ccc(Br)o1	-102.9*
Cc1ccc(NC(=O)c2ccco2)c([N+](=O)[O-])c1	-197.3*
O=C(CN1C(=O)S/C(=C\C=C\c2ccccc2)C1=O)Nc1cccc(O)c1	-218.4*
CCc1nnc(NC(=O)c2ccc3c(c2)C(=O)N(CC(C)C)C3=O)s1	-88.4*
O=C(NCC1CCCO1)c1cc(-c2ccc(F)cc2)no1 (stereo not drawn)	-263.6*
O=C(N=C1SCC(=O)N1c1ccccc1Cl)c1ccco1	-174.5*
C/C(=N\Nc1ccc([N+](=O)[O-])cc1)c1cc2ccccc2o1	-72.6*
CCSc1nnc(-c2ccc(OC)cc2)o1	-185.9*
SMILES	aSyn UTR act
C/C(=N/NC(=O)c1ccncc1)c1ccc(NC(=O)c2ccc(Cl)cc2Cl)cc1	-184.7*
NC(=O)c1cc2ccccc2o/c1=N/NC(=O)c1cccs1	-63.4*
Cc1ccc(NC(=S)NC(=O)C2CC2)c(C)c1	-119.3*
O=C(Nc1nc(-c2ccccn2)cs1)c1ccccc1-n1cnnn1	98.3
Cc1ccc2nc(NC(=O)CCn3cccc3)sc2c1	-115.4*
CN(c1ccc(C(=O)Nc2ccc3c(c2)OCO3)cc1)S(C)(=O)=O	-102.9*
COc1cccc(C(=O)Nc2nc3ccccc3[nH]2)c1	62.6
Cc1cc2c(NCCc3ccccc3)ncnc2s1	-63.5*
CN(C)CCCNS(=O)(=O)c1ccc(N2CCC(c3ccc(Cl)cc3)=N2)cc1	-138.6*
COc1ccc(NC(=O)c2ccccc2O)c(OC)c1	-204.8*
Cc1occc1C(=O)NCCc1cccc(Cl)c1	-81.5*
Brc1ccccc1OCCCCn1cnc2ccccc21	-138.1*
O=C(c1ccco1)N1CCN(Cc2ccc(F)cc2Cl)CC1	-157.6*
O=C(NCc1ccccc1F)c1ccc2c(c1)OCCO2	-79.9*
O=C1c2ccccc2S(=O)(=O)c2cc(N3CCOCC3)ccc21	76.4
Oc1csc(Cc2nc(-c3ccc4ccccc4c3)cs2)n1	-235.6*
Cc1cccc(-c2ncc(S(=O)(=O)C(C)(C)C)c(N)n2)c1	-84.0*
S=C(Nc1ccccc1)Nc1ccc2cn[nH]c2c1	-74.8*
Cc1nc2ccc(NC(=S)NC3CCCCC3)cc2nc1C	-172.5*
Fc1ccc(/C=N/Nc2cc(N3CCOCC3)ncn2)cc1	-87.8*
CC(C)NC(=O)c1[nH]nc2c1CCc1ccccc1-2	-164.9*
COc1ccc(OC)c(C=Nc2ccccc2-c2nc3ccccc3[nH]2)c1	-212.5*
COCCCNc1nc(N)c([N+](=O)[O-])c(Nc2cc(OC)ccc2OC)n1	55.3
CN(C)/C=C(\C#N)C(=O)Nc1ccccc1	-73.5*
CC1CCN(c2c([N+](=O)[O-])nn(-c3ccc4c(c3)OCCO4)[n+]2[O-])CC1	-97.5*
SMILES	aSyn UTR act
COc1cccc(Nc2ncnc3sccc23)c1	-118.2*
Clc1cccc(Oc2cnc3ccccc3n2)c1	-65.6*
CCCOc1ccc(C(=O)Nc2nc(C)c(Cc3ccc4c(c3)OCO4)s2)cc1	-68.3*
COc1cccc(NC(=O)c2ncc(Cl)c(Cl)c2Cl)c1	-223.8*
N/C(=N\OC(=O)c1ccccc1Cl)c1cccnc1	-167.7*
Cc1cccc(OCCCn2c(=O)sc3ccccc32)c1	-90.0*
COc1ccc(-c2csc(NC(=O)CSc3n[nH]c(C)n3)n2)cc1	-103.6*
COc1ccc(NC(=O)N2CCCCC2)cc1	-65.5*
COc1cc(CNc2ccc3[nH]c(=O)[nH]c3c2)ccc1OCc1ccc(Cl)cc1	-171.0*
O=C(CSc1ccc(F)cc1)Nc1ccc(Br)cc1	-148.8*
CC(C)OCCCNC(=O)C(=O)N/N=C/c1ccc(OCc2ccccc2)cc1	-66.8*
Cc1nc(N)nc(N)c1/C=C/C(C)(C)c1ccc(Cl)cc1	124.8
COc1ccc(NC(=O)c2ccco2)c(OC)c1	-128.3*
O=C(CSc1ncnc2ccccc12)c1cccs1	-136.7*
CC(=O)c1ccc(Oc2ccc(C(C)=O)cc2)cc1	-95.8*
O=C(Nc1cccc2ccccc12)c1ccccc1	-141.6*
